FMDV inh: antivirals against foot and mouth disease virus; FMDV antiviral cell-based qHTS; hit rate 1.2% among 410,000; Potency, µM (top dose mostly 57.9 µM), usual class: inhibitors; calls by dose curve; tested in HEK293T cells; also: read-out not given here; nearly all actives have a fitted effect of over 45% in size
Cycloheximide cs: counter-screen for Shiga toxin inhibitors: cycloheximide protein synthesis inhibition. cell reporter, cycloheximide protein synthesis inhibition counterscreen. max response, %. hit rate 12% among 300,000. AID 2314; in the data active = max response mostly above about 13%, no sharp cut-off; inactive = mostly below about 14%; also: read at 38.3 µM for the half of the compounds with a filed dose
Sm TGR block: inhibitors of Schistosoma mansoni thioredoxin glutathione reductase; Q962Y6; purified TGR, DTNB reduction, TNB absorbance 405 nm; Potency, µM (top dose mostly 114 µM), actives largely listed as inhibitors; hit rate 3% among 360,000; AID 485364; active = well fitted inhibition curve with a large enough effect; inconclusive = small, poorly fitted or top-dose-only effect; inactive = no such curve, though single readings can be large or run the other way; also: nearly all actives have a fitted effect of over 60% in size
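Kinetic colorimetric format: TGR-catalysed, NADPH-driven DTNB reduction monitored via TNB absorbance. Enzyme dispensed at 20 nM; compound exposure 15 min at room temperature before reaction start.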
Shiga toxin inh: blocks Shiga toxin action in Vero cells. Vero cells, Shiga toxin protein synthesis inhibition reporter. inhibition, % at 38.7 µM. hit rate 9.2% among 290,000. AID 2315; in the data active = inhibition mostly above about 28%, no sharp cut-off; inactive = mostly below about 43%
A number is an active result; - = inactive; ? = inconclusive; . = no result given; + = active, no number; ! = a repeat was not active; [ ] = remark or other dose. Rows were chosen to be rich in hits. Some 12% of all compounds tested hit in one or more screens of this group.

SMILES	FMDV inh	Cycloheximide cs	Sm TGR block	Shiga toxin inh
CCc1ccc(S(=O)(=O)Nc2ccc3oc(C)c(C(=O)OCCOC)c3c2)cc1	-	.	-	.
CCOC(=O)CSc1nnc(-c2ccco2)n1-c1ccccc1	-	-	22.4µM	-
Cc1ccc([N+](=O)[O-])c(C(=O)N/N=C/c2cccs2)c1	-	21.8	-	-
CN(C)/C=C(\C#N)c1nc2ccccc2[nH]1	.	-	-	-
COc1ccc(Cl)cc1N(C)C(=O)Cc1noc2ccc(C)cc12	-	.	-	.
CSc1ccccc1OCc1cc(C(=O)N2CCNC(=O)C2)no1	-	-	-	-
CCN(CC(=O)Nc1ccc2c(c1)CCC2)Cc1nc2ccccc2c(=O)[nH]1	-	-	50µM	55
Cc1ccccc1-c1nnc(SCc2ccc(F)cc2)o1	-	30	-	45
COc1ccc(Cl)cc1NC(=O)Cn1ccn(-c2cc(C)cc(C)c2)c(=O)c1=O	-	.	-	.
Nc1c(C(=O)N/N=C/c2cccnc2)oc2nc(-c3ccccc3)cc(-c3ccco3)c12	-	-	?	-
Cc1ccc(NC(=O)COC(=O)Cc2csc(-c3ccc(Cl)cc3)n2)cc1C	-	23	-	+
CCC(=O)Nc1ccccc1-c1nc2ccccc2n(C(C)C(=O)Nc2cccc(Cl)c2C)c1=O (configuration not stated)	-	.	-	.
O=S(=O)(c1ccc(C2CCCCC2)cc1)N1CCN(c2cc(Cl)ccc2Cl)CC1	-	.	-	.
O=C(CCCc1ccccc1)NCCN1CCOCC1	-	-	-	-
COc1ccccc1Oc1ccc2c(c1)C(=O)N(c1cccc3ncccc13)C2=O	20µM	41.4	-	65.8
COC(=O)N/N=C/c1cccc(OCCSc2ccc(Cl)cc2)c1	-	34	-	60
CO/N=C/C(C#N)=C/c1ccc(OC)cc1	-	43	-	61
COc1ccc(C2/C=C\CN(C(=O)Nc3ccccc3-c3ccccc3)CC(=O)N2Cc2ccc(F)cc2)cc1 (configuration not stated)	-	62.0!	-	151.7!
Cc1ccccc1C(=O)NNC(=O)C12CC3CC(CC(C3)C1)C2	-	-	.	-
CCc1cccc(-n2c(C)nc3c(cnn3-c3ccc(C)c(C)c3)c2=O)c1	-	.	-	.
COc1cccc2sc(NNC(=O)C3=COCCO3)nc12	-	40.3	-	86.8
O=c1c2ccccc2nc(COc2ccccc2)n1/N=C/c1c[nH]c2ccccc12	-	-	-	-
CCC(=O)Nc1c(-c2ccc3ccccc3c2)nc2ccccn12	-	37.8	-	-
NNc1nc2ccccc2c(=O)n1Cc1ccccc1	-	29	?	43
O=C(Nc1nccs1)C12CC3CC(C1)CC(C(=O)Nc1nccs1)(C3)C2	25µM	-	-[11.4 µM]	-
SMILES	FMDV inh	Cycloheximide cs	Sm TGR block	Shiga toxin inh
CCC(Oc1ccccc1)C(=O)Nc1ccccn1 (configuration not stated)	-	26	-	-
CCOc1ccc(CNC(=O)C2CCN(c3nc4ccccc4nc3C(F)(F)F)CC2)cc1OC	-	.	-	.
Cc1ccc(C2=Nc3ccccc3N=C(c3ccc([N+](=O)[O-])cc3)C2)c(O)c1	-	26	-	166
CC1CCN(CCCNc2cc(NCCO)c([N+](=O)[O-])c3nonc23)CC1	-	-	-	-
COc1ccc(CCNC(=O)C2CCC(=O)N2CCc2ccccc2)cc1OC (configuration not stated)	-	26	-	125
COc1ccccc1NC(=O)c1nc(S(=O)(=O)Cc2ccccc2)ncc1Cl	28.2µM	-	10µM	-
C(=N\Nc1nc(-c2ccccn2)nc2ccccc12)/c1ccccc1	.	-	-	-
CCCNS(=O)(=O)c1cccc(C(=O)OCc2cc(=O)oc3cc(OC)ccc23)c1	-	19.3	-	-
CCc1cc2c(=O)c(-c3ccc4c(c3)OCCO4)coc2cc1OC(=O)c1ccco1	-	38	-	93
N#Cc1c(SCC(=O)Nc2nccs2)sc2c(O)cc(=O)[nH]c12	-	-	50µM	-
O=C(CCCCCn1c(=O)c2sccc2n(Cc2ccc(Cl)cc2)c1=O)NCc1ccc2c(c1)OCO2	-	.	-	.
Cc1cc(CSCc2ccc(Cl)cc2)no1	-	23.1	-	-
O=C(COc1ccc(Br)cc1)N1CCc2ccccc21	-	27	-	111
Cc1nn(CC2CCCCC2)c(N)c1-c1ccccc1	-	44	-	65
CSc1cccc(NC(=O)C2CCCN(S(=O)(=O)c3ccc4c(c3)CCCN4C(C)=O)C2)c1 (configuration not stated)	-	.	-	.
Cc1cc(C)cc(C(=O)NCCn2cc(C(=O)N3CCSCC3)nn2)c1	-	.	.	.
O=C(C=C1SCCS1)/C=C/c1ccco1	?	37	7.1µM	71
O=C(NCc1ccccc1)C(=O)NCC(c1ccc2c(c1)OCO2)N1CCOCC1 (configuration not stated)	-	.	-	.
CCc1cc(CNC(=O)c2cc(COc3ccc(C)nc3)on2)on1	-	44	-	59
O=C(NC1CCCCCC1)c1ccccc1-c1ccccc1	-	-	-	-
CCOC(=O)C(=O)NCC(c1cccnc1)N1CCN(c2ccccc2)CC1 (configuration not stated)	-	.	-	.
CC(=O)Nc1ccc(C(=O)Nc2nc(-c3cccnc3)cs2)cc1	-	15	-	-
Cc1ccc(CNc2nc(C)cs2)cc1	-	40	-	75
COC(=O)c1nc(-c2ccc3c(n2)C(=O)C(N)=C(OC)C3=O)c(N)c(-c2ccc(OC)c(OC)c2O)c1C	?	-	-	-
O=C(Nc1ccc2c(c1)OCCO2)c1cccc(Cl)c1Cl	-	43	-	93
SMILES	FMDV inh	Cycloheximide cs	Sm TGR block	Shiga toxin inh
N#C/C(=C\c1ccc(-c2cccc(Cl)c2)o1)C(=O)Nc1cccc(C(F)(F)F)c1	-	.	-	.
N#C/C(=C(/O)c1ccco1)c1nc2ccccc2s1	-	38	-	66
CCOc1ccc(NC(=O)c2ccc3nc(Cc4ccccc4)oc3c2)cc1	-	.	-	.
CC1=C(C(=O)OC2CCCCCC2)C(c2ccc(Cl)cc2Cl)CC(=O)N1 (configuration not stated)	-	.	-	.
COC(=O)c1c(C)[nH]c(C(=O)C(Cc2ccccc2)N(C)C)c1C (configuration not stated)	-	26	-	96
CSCCC(NC(=O)c1ccc([N+](=O)[O-])cc1Cl)C(=O)OCC(=O)NCCCc1ccccc1 (configuration not stated)	-	-	-	-
Cc1cc(C)c(C#N)c(OCC(=O)c2ccccc2)n1	-	39.4	-	-
C=CCOC(=O)C1=C[C@@H](c2ccc3c(c2)OCO3)C[C@@H](OCc2ccc(CO)cc2)O1	-	19.4	39.8µM	81.7
Cc1nc2nncn2c(Nc2ccc(F)cc2)c1C	-	.	-	.
CSc1ccccc1NC(=O)c1cc(-c2cccs2)on1	-	-	-	56
O=[N+]([O-])c1cccc(/C([O-])=C(/C(=S)Nc2cccc3ccccc23)[n+]2ccccc2)c1	-	27	-	64
COc1ccc(N2C(=O)C3C4C=CC(CC4)C3C2=O)c([N+](=O)[O-])c1 (configuration not stated)	-	-	-	-
O=C(CSc1nc2ccccc2o1)c1cc2ccccc2oc1=O	-	25	-	89
COc1ccc(S(=O)(=O)NCCc2cn3ccsc3n2)cc1	-	.	-	.
CCC(C)C(=O)OCC1(c2ccc(C)cc2OC(=O)C(C)C)CO1 (configuration not stated)	-	-	-	-
CC1=CC2=NC(=O)/C(=C\c3cc(C)n(-c4ccccc4F)c3C)C(=N)N2O1	-	29.1	-	58.9

Screens deposited in PubChem by National Center for Advancing Translational Sciences (NCATS).
